In ChEMBL document CHEMBL5606460, “ASAP - DENV-2 NS2B-NS3 protease fluorescence single point” (2024):
Screen size: about 2,000 compounds; about 110 (5.5%) showed an effect of 50% or more. This is one part of a sample in which strong results are shown more often than they occur.

Target: Genome polyprotein (dengue virus type 2) (UniProt P29990)
[1] = Thailand/16681/1984, Concentration 25.0 uM, Number of replicates 1.0

**Q.** Cc1cc(CO)c2cccc(NC(=O)CN3CCOCC3)c2n1 was tested. Which inhibition (Thailand/16681/1984, Concentration 49.95 uM, Number of replicates 2.0, Standard deviation 2.1720644748171827 %) did it give?
**A.** The inhibition was 8.27%.

**Q.** And the inhibition (Thailand/16681/1984, Concentration 99.9 uM, Number of replicates 2.0, Standard deviation 1.8504772771832996 %)?
**A.** The inhibition was 15.1%.

**Q.** CS(=O)(=O)N1CCC(C(=O)Nc2nc3c(F)cccc3s2)CC1 was tested. Which inhibition (Thailand/16681/1984, Concentration 49.5 uM, Number of replicates 2.0, Standard deviation 0.96531236791799 %) did it give?
**A.** The inhibition was 0.796%.

**Q.** And the inhibition (Thailand/16681/1984, Concentration 99.01 uM, Number of replicates 2.0, Standard deviation 0.9471689504241718 %)?
**A.** The inhibition was 0.997%.

**Q.** And the inhibition (Thailand/16681/1984, Concentration 198.0 uM, Number of replicates 2.0, Standard deviation 0.2746253667085591 %)?
**A.** The inhibition was 0.83%.

**Q.** With NCc1cccc(NC(=O)[C@H]2CCN(C(=O)OCc3ccccc3)C2)c1 as the compound, how does the inhibition (Thailand/16681/1984, Concentration 49.5 uM, Number of replicates 2.0, Standard deviation 1.9221944810499825 %) read?
**A.** Its inhibition is -1.99%.

**Q.** And the inhibition (Thailand/16681/1984, Concentration 99.01 uM, Number of replicates 2.0, Standard deviation 1.6664051520702452 %)?
**A.** Its inhibition is -1.6%.

**Q.** What about the inhibition (Thailand/16681/1984, Concentration 198.0 uM, Number of replicates 2.0, Standard deviation 2.955416090340052 %) of the same compound?
**A.** Its inhibition is -1.98%.

**Q.** How did the inhibition [1] turn out when O=Cc1ccc(N2CCC(C(=O)N[C@H]3CCOc4ccc(F)cc43)CC2)cc1 was run?
**A.** Its inhibition is 15.7%.

**Q.** COc1cc(Cc2cnn(-c3ccc(F)cc3)c2)nc(N2CCNCC2)n1 was tested. Which inhibition (Thailand/16681/1984, Concentration 49.5 uM, Number of replicates 2.0, Standard deviation 0.031215136118926425 %) did it give?
**A.** Its inhibition is 0.871%.

**Q.** And the inhibition (Thailand/16681/1984, Concentration 99.01 uM, Number of replicates 2.0, Standard deviation 1.7579341775024742 %)?
**A.** Its inhibition is 1.83%.

**Q.** And the inhibition (Thailand/16681/1984, Concentration 198.0 uM, Number of replicates 2.0, Standard deviation 1.6450393762001025 %)?
**A.** The inhibition was 5.51%.

**Q.** What does the source list for O=C(O)c1ccn(C2CCN(Cc3c[nH]c4ccccc34)CC2)n1?
**A.** inhibition (Thailand/16681/1984, Concentration 49.5 uM, Number of replicates 2.0, Standard deviation 2.1869842063089484 %): -2.55%; inhibition (Thailand/16681/1984, Concentration 99.01 uM, Number of replicates 2.0, Standard deviation 2.684345636447637 %): -2.42%; inhibition (Thailand/16681/1984, Concentration 198.0 uM, Number of replicates 2.0, Standard deviation 2.4976754742252494 %): -2.46%

**Q.** With Cc1cnc(NC(=O)C2CCN(c3ccc(C=O)cc3)CC2)c([N+](=O)[O-])c1 as the compound, how does the inhibition [1] read?
**A.** The inhibition was 14.4%.

**Q.** Which inhibition (Thailand/16681/1984, Concentration 49.95 uM, Number of replicates 2.0, Standard deviation 0.8412168519630298 %) does the source give for Cc1cc(CO)c2cccc(Cc3cccc(NC(=O)Cc4c[nH]c5ccccc45)c3)c2n1 here?
**A.** Its inhibition is -0.469%.

**Q.** What about the inhibition (Thailand/16681/1984, Concentration 99.9 uM, Number of replicates 2.0, Standard deviation 1.20193607081355 %) of the same compound?
**A.** The inhibition was 3.26%.

**Q.** What does the source list for Cc1cc(CO)c2cccc(Cc3ccccc3NC(=O)C[C@H]3CCCN3)c2n1?
**A.** inhibition (Thailand/16681/1984, Concentration 49.95 uM, Number of replicates 2.0, Standard deviation 2.3110961437297597 %): -1.74%; inhibition (Thailand/16681/1984, Concentration 99.9 uM, Number of replicates 1.0): -1.01%

**Q.** What does the source list for Cc1cnccc1NC(=O)c1cncc(S(C)(=O)=O)c1?
**A.** inhibition (Thailand/16681/1984, Concentration 49.5 uM, Number of replicates 2.0, Standard deviation 0.09362930826064811 %): 1.61%; inhibition (Thailand/16681/1984, Concentration 99.01 uM, Number of replicates 2.0, Standard deviation 0.10343333957385824 %): 2.02%; inhibition (Thailand/16681/1984, Concentration 198.0 uM, Number of replicates 2.0, Standard deviation 0.39657621920361824 %): 2.99%

**Q.** How did the inhibition (Thailand/16681/1984, Concentration 49.5 uM, Number of replicates 2.0, Standard deviation 1.473545535483215 %) turn out when COc1cc(CC(=O)NCc2cccnc2)nc(N2CCNCC2)n1 was run?
**A.** Its inhibition is -5.12%.

**Q.** What about the inhibition (Thailand/16681/1984, Concentration 99.01 uM, Number of replicates 2.0, Standard deviation 1.7989399422367844 %) of the same compound?
**A.** Its inhibition is -4.77%.

**Q.** What about the inhibition (Thailand/16681/1984, Concentration 198.0 uM, Number of replicates 2.0, Standard deviation 1.3802101593440819 %) of the same compound?
**A.** The inhibition was -3.61%.

**Q.** CNS(=O)(=O)c1ccc(Oc2ccccc2Cl)cc1 was tested. Which inhibition (Thailand/16681/1984, Concentration 49.5 uM, Number of replicates 2.0, Standard deviation 2.6119045762628477 %) did it give?
**A.** The inhibition was -1.72%.

**Q.** And the inhibition (Thailand/16681/1984, Concentration 99.01 uM, Number of replicates 2.0, Standard deviation 1.5233102161282106 %)?
**A.** The inhibition was -0.429%.

**Q.** What about the inhibition (Thailand/16681/1984, Concentration 198.0 uM, Number of replicates 2.0, Standard deviation 1.4243001461587221 %) of the same compound?
**A.** The inhibition was 1.7%.

**Q.** Which results are given for CNC(=O)c1cc(Cl)ccc1NS(=O)(=O)c1ccc(Oc2ccccc2Cl)cc1?
**A.** inhibition (Thailand/16681/1984, Concentration 49.5 uM, Number of replicates 2.0, Standard deviation 2.214504665393713 %): 57.1%; inhibition (Thailand/16681/1984, Concentration 99.01 uM, Number of replicates 2.0, Standard deviation 0.44410505168195935 %): 89.7%; inhibition (Thailand/16681/1984, Concentration 198.0 uM, Number of replicates 2.0, Standard deviation 0.048202507704939286 %): 89.7%

**Q.** Which inhibition (Thailand/16681/1984, Concentration 49.5 uM, Number of replicates 2.0, Standard deviation 0.5844803568567073 %) does the source give for O=C(NCc1ccccc1)c1cc(O)ccc1NS(=O)(=O)c1ccc(Oc2ccccc2Cl)cc1 here?
**A.** The inhibition was 33.5%.

**Q.** What about the inhibition (Thailand/16681/1984, Concentration 99.01 uM, Number of replicates 2.0, Standard deviation 0.18145668135528656 %) of the same compound?
**A.** Its inhibition is 55.3%.

**Q.** What about the inhibition (Thailand/16681/1984, Concentration 198.0 uM, Number of replicates 2.0, Standard deviation 0.23302823954279267 %) of the same compound?
**A.** Its inhibition is 60.6%.

**Q.** With CNC(=O)c1cc(OC)ccc1NS(=O)(=O)c1ccc(Oc2ccccc2Cl)cc1 as the compound, how does the inhibition (Thailand/16681/1984, Concentration 49.5 uM, Number of replicates 2.0, Standard deviation 1.018543331825067 %) read?
**A.** The inhibition was 7.08%.

**Q.** And the inhibition (Thailand/16681/1984, Concentration 99.01 uM, Number of replicates 2.0, Standard deviation 0.3266212172200244 %)?
**A.** Its inhibition is 15.5%.

**Q.** And the inhibition (Thailand/16681/1984, Concentration 198.0 uM, Number of replicates 2.0, Standard deviation 0.9287695329724984 %)?
**A.** The inhibition was 21.9%.

**Q.** What does the source list for O=C(O)c1cc(Cl)ccc1NS(=O)(=O)c1ccc(Br)cc1?
**A.** inhibition (Thailand/16681/1984, Concentration 49.5 uM, Number of replicates 2.0, Standard deviation 1.3795853744617563 %): 7.98%; inhibition (Thailand/16681/1984, Concentration 99.01 uM, Number of replicates 2.0, Standard deviation 2.3616490916140984 %): 19.6%; inhibition (Thailand/16681/1984, Concentration 198.0 uM, Number of replicates 2.0, Standard deviation 0.9946440456706616 %): 67%

**Q.** For O=S(=O)(Nc1ccc(Cl)cc1)c1ccc(Oc2ccccc2Cl)cc1, which inhibition (Thailand/16681/1984, Concentration 49.5 uM, Number of replicates 2.0, Standard deviation 0.04775136783847868 %) is on record?
**A.** The inhibition was 12.2%.

**Q.** And the inhibition (Thailand/16681/1984, Concentration 99.01 uM, Number of replicates 2.0, Standard deviation 0.32853232391890236 %)?
**A.** Its inhibition is 22.7%.

**Q.** What about the inhibition (Thailand/16681/1984, Concentration 198.0 uM, Number of replicates 2.0, Standard deviation 1.060565762839157 %) of the same compound?
**A.** Its inhibition is 44.5%.

**Q.** What does the source list for O=C(O)c1cc(Cl)ccc1NS(=O)(=O)c1ccc(Oc2ccccc2Cl)cc1?
**A.** inhibition (Thailand/16681/1984, Concentration 49.5 uM, Number of replicates 2.0, Standard deviation 0.09788858447746204 %): 95.7%; inhibition (Thailand/16681/1984, Concentration 99.01 uM, Number of replicates 2.0, Standard deviation 0.14802782416517393 %): 94.6%; inhibition (Thailand/16681/1984, Concentration 198.0 uM, Number of replicates 2.0, Standard deviation 0.06255266668592849 %): 91.9%
